In general, viability refers to a read-out of living cells in per cent, often relative to untreated cells.

Each structure is given as a SMILES string. Where “and” joins values, the source holds several entries; their conditions need not be identical. Equal entries are not always repeated. Calls of active or inactive are those of the source.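 How the source made its calls, unless noted: active means compounds whose cell count with miR-34 switched on is under 0.7 times the count with it off; inactive means the rest.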

The values below come from PubChem BioAssay.

Experiment [1] can be described thus: P. berghei load reduction in hepatocytes – cell-based, HepG2, luciferase luminescence, HepG2 viability, primary screen (AID 624349; in the data active means parasite load remaining mostly below about 12%, no sharp cut-off; inactive means mostly above about 10%;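 further: 100% = mean of DMSO negative control wells on the same plate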). Particulars: P. berghei liver stage in HepG2, luciferase luminescence, concentration not given here; parasite load remaining: stronger effect = lower value; viability: measured here: HepG2 viability without parasites.
The nature of experiment [2]: Wnt pathway potentiators raising nuclear beta-catenin – imaging, WNT3A-conditioned medium, mouse C2C12, NPC library, primary screen (AID 1117326; in the data active means nuclear beta-catenin stimulation mostly above about 4.2%, no sharp cut-off; inactive means mostly below about 10%). Conditions: stronger effect = higher value.
A short description of experiment [3]: stimulators of insulin release from INS-1E, primary screen, cell-based, 5 mM glucose, NPC library (AID 1117329;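 active means compound raises insulin release from rat beta cells at 5 mM glucose, no numeric limit stated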). Conditions: rat INS-1E insulin secretion, at 10 µM, stronger effect = higher value.
A short description of experiment [4]: growth inhibition of GSK3B-pretreated HCT116 cells – cell-based, CellTiter-Glo, 0.2 to 20 µM (AID 1117336;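 active means compounds lowering colon cancer cell viability after pretreatment blocking the GSK3B kinase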). Particulars: HCT116 viability after GSK3B inhibitor, at 20 µM, stronger effect = higher value. (ATP-based viability assays read luminescence as a measure of living cells.)
Experiment [5] in a line: inhibition of endothelial tube formation, primary screen, imaging, VEGF stimulated, CD31 staining, tube area, NPC library (AID 1117340;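 active means compound that reduces growth-factor-driven endothelial tube area in a mixed cell culture, no cutoff stated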). Conditions: VEGF-stimulated ADSC/ECFC co-culture, at 10 µM, stronger effect = higher value.
Experiment [6] in a line: GLP1 release stimulators, primary, NCI-H716, NPC library (AID 1117341;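 active means compound raises GLP1 secretion from the human gut endocrine cells, with no numeric limit stated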). Particulars: NCI-H716 cells, at 10 µM, stronger effect = higher value.
Experiment [7] in a line: HCT116 colon cancer cell growth inhibition, primary screen, CellTiter-Glo luminescence, NPC library (AID 1117342;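 active means compounds that lower survival of HCT116 colon cancer cells in the luminescence readout, no numeric limit stated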). Particulars: at 20 µM (top of the series).
Experiment [8] can be described thus: reduced SW480 viability measured with CellTiter-Glo, NPC library, primary (AID 1117343;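 active means compounds that lower viability of the colon cancer cells in the luminescence readout, with no numeric limit stated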). Particulars: CellTiter-Glo luminescence; at 20 µM (top of the series) unless noted.
Experiment [9] is described as follows: NPC library primary testing for decreased DLD-1 cell viability via CellTiter-Glo (AID 1117346;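 active means compounds that lower survival of DLD-1 colon cancer cells in the luminescence readout, no cutoff given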). Conditions: DLD-1 viability, CellTiter-Glo luminescence; at 20 µM (top of the series).
A short description of experiment [10]: EMT-state selective cytotoxicity in co-culture – imaging, PC-3E GFP, TEM4-18 mCherry, primary screen (AID 1345086;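 active means compounds killing one labelled cell type while sparing the other, by normalised counts and ratio limits, not self-fluorescent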;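 on all read-outs here: cells exposed to compound for 72 h before imaging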;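 on red/green cell ratio (normalised): normalised mesenchymal count divided by normalised epithelial count so high means epithelial killing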). Conditions: PC-3E GFP / TEM4-18 mCherry co-culture, imaging cell counts, at 1 µM; for red/green cell ratio (normalised): actives lie on both sides, counts scaled to control wells, 1 = unselective.
Experiment [11] is described as follows: viability loss with induced miR-34 in A549 – imaging, A549 dox-inducible miR-34, nuclei and caspase counts, primary screen (AID 1347080). Particulars: A549 miR-34 inducible, Hoechst nuclei count, 48 h.
Experiment [12] in a line: MELAS cybrid and Rieske KO viability enhancers – cell-based, MELAS cybrids, Rieske KO mouse fibroblasts, CellTiter-Glo, primary screen (AID 1508586;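 active means mean z-score across replicates of 1.96 or higher in either the MELAS or the Rieske mutant cell line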;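 further: z relative to plate mean and SD of compound and empty wells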). Particulars: low glucose.
The target in experiment [13] is NAD(+) hydrolase SARM1 (Homo sapiens) (UniProt Q6SZW1). As to the kind of experiment: blocking NAD cleavage by SARM1 SAM-TIR – cell lysate, NAD-Glo luminescence (AID 1508614;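 active means compound whose remaining NAD level is above about 45 nM, limit read from the data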). Conditions: SAM-TIR HEK293T lysate NADase, at 1 µM, stronger effect = higher value.
Experiment [14] in a line: compounds altering viability of human ES cells (AID 493140; call rule not given here;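 further: cells exposed to compounds for four days before counting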). Particulars: human embryonic stem cell survival screen; stronger effect = higher value.
The mark [15] stands for this setting: measured here: epithelial PC-3E GFP cell survival.
Where [16] appears, read: measured here: mesenchymal TEM4-18 mCherry cell survival.
Setting [17] is: stronger effect = lower value, cell number ratio, induced over uninduced.
Setting [18] is: measured here: relative caspase fold change +Dox/-Dox.
Where [19] appears, read: measured here: total cells with miR-34 induction, stronger effect = lower value.
Setting [20] is: measured here: total cells without miR-34 induction.
[21] abbreviates: MELAS cybrid survival, CellTiter-Glo 48 h, stronger effect = higher value.
Where [22] appears, read: Rieske KO mouse fibroblast survival, CellTiter-Glo 72 h.

Chain of NAD(+) hydrolase SARM1 (Homo sapiens) (Q6SZW1 whole entry, looked up): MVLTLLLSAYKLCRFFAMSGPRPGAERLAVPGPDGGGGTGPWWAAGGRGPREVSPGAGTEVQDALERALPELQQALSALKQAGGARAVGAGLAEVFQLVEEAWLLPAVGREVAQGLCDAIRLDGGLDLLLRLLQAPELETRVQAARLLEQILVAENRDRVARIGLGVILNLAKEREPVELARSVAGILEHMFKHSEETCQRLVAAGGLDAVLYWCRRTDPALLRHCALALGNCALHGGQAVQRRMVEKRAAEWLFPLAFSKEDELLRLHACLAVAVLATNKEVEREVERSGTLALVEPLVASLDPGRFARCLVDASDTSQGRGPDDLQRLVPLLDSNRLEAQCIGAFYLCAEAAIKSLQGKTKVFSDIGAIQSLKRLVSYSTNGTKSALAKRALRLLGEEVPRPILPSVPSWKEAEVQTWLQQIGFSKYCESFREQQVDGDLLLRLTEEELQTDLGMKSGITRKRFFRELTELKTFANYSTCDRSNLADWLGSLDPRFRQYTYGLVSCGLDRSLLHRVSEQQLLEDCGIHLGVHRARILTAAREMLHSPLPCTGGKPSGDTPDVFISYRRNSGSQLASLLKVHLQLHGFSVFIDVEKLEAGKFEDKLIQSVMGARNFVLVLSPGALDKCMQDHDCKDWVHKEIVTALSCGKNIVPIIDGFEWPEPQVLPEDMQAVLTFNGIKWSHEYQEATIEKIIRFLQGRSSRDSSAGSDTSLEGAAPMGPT

As for `CCOc1nc2cccc(C(=O)O)c2n1Cc1ccc(-c2ccccc2-c2nn[nH]n2)cc1`, the parasite load remaining in experiment [1] was 51% (inactive). The viability in [1] is 130%. Besides, the nuclear beta-catenin stimulation in [2] (at 10 µM) is -1.9% (inactive); in experiment [2] (stimulation, at 2 µM), 0.8%. In addition, in experiment [3], the insulin secretion stimulation was 1.4% (inactive). The viability decrease in [4] was -7.7% (inactive). Besides, the tube area decrease in experiment [5] is 5.3% (inactive). Further, in experiment [6], the GLP1 secretion stimulation is -1.6% (inactive). In addition, in experiment [7], the inhibition of viability is -9.8% (inactive). Moreover, the figures for the viability decrease (inhibition) in experiment [8] and in [9] were 16.8% (inactive) and -13% (inactive), respectively. Also, in [10], the red/green cell ratio (normalised) is 1.24 (inactive). Further, the normalised cell number came out at 1.08 in experiment [10] (setting [15]) and 1.35 in experiment [10] (setting [16]). The fold change in experiment [11] (setting [17]) is 1.02 (inactive) and 0.834 (inactive); in experiment [11] (setting [18]), 0.596 and 1.3. Further, the cell count in experiment [11] (setting [19]) was 7490 and 8900; in experiment [11] (setting [20]) it was 7350 and 10700. Moreover, the z-score in experiment [12] (setting [21]) is -0.183 (inactive) and 0.664 (inactive) and -0.412 (inactive); in experiment [12] (setting [22]), -0.0185 and -0.257 and -0.953. In addition, in experiment [13], the remaining NAD was 10 nM (inactive).
For the molecule `N=C(N)N1CCc2ccccc2C1`, the survival in experiment [14] was 9.58 (inactive). Moreover, the nuclear beta-catenin stimulation in experiment [2] (at 10 µM) was 0.5% (inactive); in experiment [2] (stimulation, at 2 µM), 0.9%. Also, the insulin secretion stimulation in [3] was 1.35% (inactive). Also, in [4], the viability decrease is 12.1% (inactive). In experiment [5], the tube area decrease was -0.3% (inactive). Moreover, the GLP1 secretion stimulation in experiment [6] is 3.1% (inactive). In [7], the inhibition of viability was 9.2% (inactive). Moreover, the values for the viability decrease (inhibition) in experiment [8] and in [9] were 5.1% (inactive) and 0% (inactive), respectively. In addition, the red/green cell ratio (normalised) in [10] is 0.87 (inactive). Moreover, the normalised cell number in experiment [10] (setting [15]) came to 1.22; in experiment [10] (setting [16]), 1.07. In addition, the fold change in experiment [11] (setting [17]) is 0.813 (inactive) and 0.913 (inactive) and 0.943 (inactive); in experiment [11] (setting [18]) it was 1.55 and 2.39 and 2.81. Moreover, the cell count in [11] (setting [19]) was 8490 and 11800 and 9640; in experiment [11] (setting [20]) it was 10400 and 13000 and 10200. Moreover, the z-score was 0.0225 (inactive) and -0.468 (inactive) in experiment [12] (setting [21]); -0.12 and -1.06 in [12] (setting [22]). The remaining NAD in experiment [13] is 10 nM (inactive).
As to `COc1cc(C(=O)N2CCOCC2)cc(OC)c1OC`, the parasite load remaining in [1] is 75.3% (inactive). Moreover, the viability in experiment [1] was found to be 105%. Moreover, the nuclear beta-catenin stimulation was 0.3% (inactive) in [2] (at 10 µM) and -0.7% in experiment [2] (stimulation, at 2 µM). Besides, in experiment [3], the insulin secretion stimulation was -1.8% (inactive). Besides, the viability decrease in [4] is 14.1% (inactive). Besides, the tube area decrease in experiment [5] was -2.8% (inactive). Also, the GLP1 secretion stimulation in experiment [6] was 6.1% (inactive). In experiment [7], the inhibition of viability was -2.4% (inactive). For the same molecule, the viability decrease (inhibition) in experiment [8] was 30.7% (inactive); in [9], 20.1% (inactive). In addition, the red/green cell ratio (normalised) in experiment [10] was 1.06 (inactive). Further, the normalised cell number in experiment [10] (setting [15]) was found to be 1.01; in experiment [10] (setting [16]), 1.07. The fold change was 0.951 (inactive) in experiment [11] (setting [17]) and 1.55 in experiment [11] (setting [18]). For the same molecule, the values for the cell count in [11] (setting [19]) and in experiment [11] (setting [20]) were 11700 and 12300, respectively. For the same molecule, the z-score in [12] (setting [21]) was 0.673 (inactive); in experiment [12] (setting [22]), 0.477. In experiment [13], the remaining NAD was 10 nM (inactive).
For the molecule `CC(=O)c1ccc2c(c1)N(CCCN1CCC(CCO)CC1)c1ccccc1S2`, the survival in [14] is 3.92 (inactive). For the same molecule, the parasite load remaining in [1] was 69.8% (inactive). In addition, in [1], the viability was determined as 79.8%. The nuclear beta-catenin stimulation was 3% (inactive) in experiment [2] (at 10 µM) and 0.4% in experiment [2] (stimulation, at 2 µM). The insulin secretion stimulation in experiment [3] was 1.7% (inactive). In [4], the viability decrease is 78.7% (active). For the same molecule, in experiment [5], the tube area decrease was 3.9% (inactive). Moreover, in experiment [6], the GLP1 secretion stimulation was -6.7% (inactive). The inhibition of viability in experiment [7] is 77.2% (active). Besides, the viability decrease (inhibition) in [8] was 85.4% (active); in experiment [9] it was 60% (active). The red/green cell ratio (normalised) in experiment [10] is 1.13 (inactive). In addition, the results for the normalised cell number in experiment [10] (setting [15]) and in experiment [10] (setting [16]) were 0.92 and 1.04, respectively. The fold change in experiment [11] (setting [17]) was 0.911 (inactive); in experiment [11] (setting [18]), 0.592. In addition, the cell count in experiment [11] (setting [19]) stood at 8130; in experiment [11] (setting [20]), 8930. Also, the z-score is -0.364 (inactive) in experiment [12] (setting [21]) and -0.0941 in experiment [12] (setting [22]). Also, the remaining NAD in [13] was 10 nM (inactive).
